Laboratory results published in the supplement of paper PMC8728848.
Only a selection was taken, and the strongest signals are over-represented in it overall.

Key:
Test in all cases: glycan array binding signal (z-score within array); higher = stronger binding
Settings in all cases: glycan notation: IUPAC condensed, linker removed
[1] = biological target: GalNAc3S(b1-4)GlcNAc3S
In short: (§1)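 Negative Z-scores can be read as non-binding. The Z-score is calculated within each array and then averaged across arrays of one protein sequence at different concentrations or buffers and across linkers. Arrays, 3228 in all, were curated from the Consortium for Functional Glycomics database and kept only where the protein sequence was available.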

[2] = biological target: GlcNAc(b1-2)Gal(b1-3)GalNAc
In short: as §1

[3] = biological target: GlcNAc(b1-2)Man(a1-3)[GlcNAc(b1-2)Man(a1-6)]Man(b1-4)GlcNAc(b1-4)GlcNAc
In short: as §1

[4] = biological target: GlcNAc(b1-2)[GlcNAc(b1-4)]Man(a1-3)[GlcNAc(b1-2)Man(a1-6)]Man(b1-4)GlcNAc(b1-4)GlcNAc
In short: as §1

[5] = biological target: GlcNAc(b1-3)Gal(b1-4)GlcNAc
In short: as §1

[6] = biological target: GlcNAc(b1-3)Gal(b1-4)GlcNAc(b1-3)Gal(b1-4)GlcNAc(b1-2)Man(a1-3)[GlcNAc(b1-3)Gal(b1-4)GlcNAc(b1-3)Gal(b1-4)GlcNAc(b1-2)Man(a1-6)]Man(b1-4)GlcNAc(b1-4)GlcNAc
In short: as §1

[7] = biological target: GlcNAc(b1-3)Gal(b1-4)GlcNAc(b1-6)[GlcNAc(b1-3)Gal(b1-3)]GalNAc
In short: as §1

[8] = biological target: Kdn(a2-3)Gal(b1-3)GalNAc
In short: as §1

[9] = biological target: Kdn(a2-3)Gal(b1-3)GlcNAc
In short: as §1

[10] = biological target: Man(a1-2)Man(a1-3)[Man(a1-6)]Man(a1-6)[Man(a1-2)Man(a1-3)]Man(b1-4)GlcNAc(b1-4)GlcNAc
In short: as §1

[11] = biological target: Man(a1-2)Man(a1-6)[Man(a1-3)]Man(a1-6)[Man(a1-2)Man(a1-2)Man(a1-3)]Man(b1-4)GlcNAc(b1-4)GlcNAc
In short: as §1

[12] = biological target: Man(a1-3)[Man(a1-6)]Man(a1-6)[Man(a1-2)Man(a1-3)]Man(b1-4)GlcNAc(b1-4)GlcNAc
In short: as §1

[13] = biological target: Man(a1-3)[Man(a1-6)]Man(a1-6)[Man(a1-3)]Man(b1-4)GlcNAc(b1-4)GlcNAc
In short: as §1

[14] = biological target: Man(a1-3)[Man(a1-6)]Man(b1-4)GlcNAc(b1-4)GlcNAc
In short: as §1

[15] = biological target: Man(a1-3)[Man(a1-6)]Man(b1-4)GlcNAc(b1-4)[Fuc(a1-6)]GlcNAc
In short: as §1

[16] = biological target: Neu5Ac(a2-3)Gal(b1-3)GlcNAc(b1-2)Man
In short: as §1

[17] = biological target: Neu5Ac(a2-3)Gal(b1-3)GlcNAc(b1-3)GalNAc
In short: as §1

[18] = biological target: Neu5Ac(a2-3)Gal(b1-3)GlcNAc(b1-4)Gal(b1-4)Glc
In short: as §1

[19] = biological target: Neu5Ac(a2-3)Gal(b1-4)GlcNAc(b1-3)Gal
In short: as §1

[20] = biological target: Neu5Ac(a2-3)Gal(b1-4)[Fuc(a1-3)]GlcNAc(b1-3)Gal
In short: as §1

[21] = biological target: Neu5Ac(a2-3)Gal(b1-4)[Fuc(a1-3)]GlcNAc(b1-3)GalNAc
In short: as §1

[22] = biological target: Neu5Ac(a2-3)[GalNAc(b1-4)]Gal(b1-4)GlcNAc
In short: as §1

[23] = biological target: Neu5Ac(a2-6)Gal(b1-4)Glc
In short: as §1

[24] = biological target: Neu5Ac(a2-6)Gal(b1-4)GlcNAc(b1-2)Man(a1-6)[Man(a1-3)]Man(b1-4)GlcNAc(b1-4)GlcNAc
In short: as §1

[25] = biological target: Neu5Ac(a2-8)Neu5Ac(a2-3)Gal(b1-3)GalNAc(b1-4)[Neu5Ac(a2-3)]Gal(b1-4)Glc
In short: as §1

[26] = biological target: Fuc(a1-2)Gal(b1-3)GalNAc(b1-3)Gal(b1-4)Glc
In short: as §1

[27] = biological target: Fuc(a1-2)Gal(b1-3)GlcNAc(b1-3)Gal(b1-4)Glc
In short: as §1

[28] = biological target: Fuc(a1-2)Gal(b1-3)GlcNAc(b1-3)[Fuc(a1-2)Gal(b1-3)GlcNAc(b1-6)]GalNAc
In short: as §1

[29] = biological target: Fuc(a1-2)Gal(b1-3)[Fuc(a1-4)]GlcNAc(b1-2)Man(a1-3)[Fuc(a1-2)Gal(b1-3)[Fuc(a1-4)]GlcNAc(b1-2)Man(a1-6)]Man(b1-4)GlcNAc(b1-4)[Fuc(a1-6)]GlcNAc(b1-4)[Fuc(a1-6)]GlcNAc
In short: as §1

[30] = biological target: Fuc(a1-2)Gal(b1-4)GlcNAc(b1-3)Gal(b1-4)GlcNAc
In short: as §1

[31] = biological target: Fuc(a1-2)Gal(b1-4)GlcNAc(b1-3)Gal(b1-4)GlcNAc(b1-3)Gal(b1-4)GlcNAc
In short: as §1

[32] = biological target: Fuc(a1-2)Gal3S(b1-4)GlcNAc
In short: as §1

[33] = biological target: Fuc(a1-2)Gal6S(b1-4)Glc6S
In short: as §1

[34] = biological target: Fuc(a1-2)[Gal(a1-3)]Gal(b1-4)GlcNAc
In short: as §1

[35] = biological target: Fuc(a1-2)[Gal(a1-3)]Gal(b1-4)GlcNAc(b1-2)Man(a1-3)[Fuc(a1-2)[Gal(a1-3)]Gal(b1-4)GlcNAc(b1-2)Man(a1-6)]Man(b1-4)GlcNAc(b1-4)[Fuc(a1-6)]GlcNAc
In short: as §1

[36] = biological target: Fuc(a1-2)[GalNAc(a1-3)]Gal(b1-3)GlcNAc
In short: as §1

[37] = biological target: Fuc(a1-2)[GalNAc(a1-3)]Gal(b1-4)GlcNAc
In short: as §1

[38] = biological target: Fuc(a1-2)[GalNAc(a1-3)]Gal(b1-4)GlcNAc(b1-2)Man
In short: as §1

[39] = biological target: Fuc(a1-2)[GalNAc(a1-3)]Gal(b1-4)[Fuc(a1-3)]GlcNAc(b1-3)GalNAc
In short: as §1

[40] = biological target: Fuc(a1-3)GlcNAc
In short: as §1

[41] = biological target: Gal(a1-3)Gal(b1-3)GlcNAc(b1-2)Man(a1-3)[Gal(a1-3)Gal(b1-3)GlcNAc(b1-2)Man(a1-6)]Man(b1-4)GlcNAc(b1-4)GlcNAc
In short: as §1

[42] = biological target: Gal(a1-4)Gal(b1-4)GlcNAc(b1-3)Gal(b1-4)Glc
In short: as §1

[43] = biological target: Gal(b1-3)Gal
In short: as §1

[44] = biological target: Gal(b1-3)GalNAc(a1-3)[Fuc(a1-2)]Gal(b1-4)GlcNAc
In short: as §1

[45] = biological target: Gal(b1-3)GlcNAc(a1-3)Gal(b1-4)GlcNAc
In short: as §1

[46] = biological target: Gal(b1-3)GlcNAc(b1-3)Gal(b1-4)Glc
In short: as §1

[47] = biological target: Gal(b1-3)GlcNAc(b1-3)Gal(b1-4)GlcNAc
In short: as §1

[48] = biological target: Gal(b1-3)[Fuc(a1-4)]GlcNAc(b1-3)Gal(b1-4)[Fuc(a1-3)]GlcNAc
In short: as §1

[49] = biological target: Gal(b1-3)[Neu5Ac(b2-6)]GalNAc
In short: as §1

[50] = biological target: Gal(b1-4)GalNAc(a1-3)[Fuc(a1-2)]Gal(b1-4)GlcNAc
In short: as §1

[51] = biological target: Gal(b1-4)GlcNAc(b1-2)Man(a1-3)[Gal(b1-4)GlcNAc(b1-2)Man(a1-6)][GlcNAc(b1-4)]Man(b1-4)GlcNAc(b1-4)[Fuc(a1-6)]GlcNAc
In short: as §1

[52] = biological target: GalNAc(a1-3)Gal
In short: as §1

[53] = biological target: Glc(a1-6)Glc(a1-6)Glc
In short: as §1

[54] = biological target: GlcNAc(a1-4)Gal(b1-4)GlcNAc(b1-3)Gal(b1-4)GlcNAc
In short: as §1

[55] = biological target: GlcNAc(b1-2)Man(a1-3)[GlcNAc(b1-4)][GlcNAc(b1-2)Man(a1-6)]Man(b1-4)GlcNAc(b1-4)GlcNAc
In short: as §1

B1: OrysaEULS2 (Oryza sativa) (protein)
chain: MVYCRANPNYAMTARNGAVVLAPANPKDEYQHWIKDMRWSTSIKDEEGYPAFALVNKATGQAIKHSLGQSHPVRLVPYNPEVMDESVLWTESRDVGNGFRCIRMVNNIYLNFDAFHGDKYHGGVRDGTDIVLWKWCEGDNQRWKIQPYYILEQKLISEEDLNSAVDHHHHHH
glycan array binding signal (z-score) [1]: -0.189 | glycan array binding signal (z-score) [2]: -0.206 | glycan array binding signal (z-score) [3]: 3.13 | glycan array binding signal (z-score) [4]: -0.179 | glycan array binding signal (z-score) [5]: -0.186 | glycan array binding signal (z-score) [6]: 0.555 | glycan array binding signal (z-score) [7]: -0.224 | glycan array binding signal (z-score) [8]: -0.167 | glycan array binding signal (z-score) [9]: -0.204 | glycan array binding signal (z-score) [10]: 1.35 | glycan array binding signal (z-score) [11]: 1.51 | glycan array binding signal (z-score) [12]: 4.8 | glycan array binding signal (z-score) [13]: 4.45 | glycan array binding signal (z-score) [14]: 12.5 | glycan array binding signal (z-score) [15]: 1.44 | glycan array binding signal (z-score) [16]: -0.31 | glycan array binding signal (z-score) [17]: -0.195 | glycan array binding signal (z-score) [18]: -0.24 | glycan array binding signal (z-score) [19]: -0.196 | glycan array binding signal (z-score) [20]: -0.179 | glycan array binding signal (z-score) [21]: -0.145 | glycan array binding signal (z-score) [22]: -0.207 | glycan array binding signal (z-score) [23]: -0.21 | glycan array binding signal (z-score) [24]: 3.61 | glycan array binding signal (z-score) [25]: -0.153

B2: Gal 2 (Homo sapiens), P05162 (protein)
chain: MTGELEVKNMDMKPGSTLKITGSIADGTDGFVINLGQGTDKLNLHFNPRFSESTIVCNSLDGSNWGQEQREDHLCFSPGSEVKFTVTFESDKFKVKLPDGHELTFPNRLGHSHLSYLSVRGGFNMSSFKLKE
glycan array binding signal (z-score) [26]: 3.12 | glycan array binding signal (z-score) [27]: 2.35 | glycan array binding signal (z-score) [28]: -0.048 | glycan array binding signal (z-score) [29]: 0.137 | glycan array binding signal (z-score) [30]: 2.16 | glycan array binding signal (z-score) [31]: 2.4 | glycan array binding signal (z-score) [32]: -0.17 | glycan array binding signal (z-score) [33]: -0.193 | glycan array binding signal (z-score) [34]: 2.52 | glycan array binding signal (z-score) [35]: 8.45 | glycan array binding signal (z-score) [36]: 3.75 | glycan array binding signal (z-score) [37]: 5.89 | glycan array binding signal (z-score) [38]: 13.5 | glycan array binding signal (z-score) [39]: -0.08 | glycan array binding signal (z-score) [40]: -0.254 | glycan array binding signal (z-score) [41]: -0.222 | glycan array binding signal (z-score) [42]: -0.229 | glycan array binding signal (z-score) [43]: -0.268 | glycan array binding signal (z-score) [44]: 9.48 | glycan array binding signal (z-score) [45]: -0.111 | glycan array binding signal (z-score) [46]: 0.74 | glycan array binding signal (z-score) [47]: 0.837 | glycan array binding signal (z-score) [48]: -0.269 | glycan array binding signal (z-score) [49]: -0.237 | glycan array binding signal (z-score) [50]: 5.71 | glycan array binding signal (z-score) [51]: -0.215 | glycan array binding signal (z-score) [52]: -0.281 | glycan array binding signal (z-score) [53]: -0.2 | glycan array binding signal (z-score) [54]: -0.28 | glycan array binding signal (z-score) [55]: -0.084
